This is a sample that favours compounds with a hit; in the whole collection about 12% have one here.
SARS PLP yeast: qHTS of Yeast-based Assay for SARS-CoV PLP | AID 485353, 2010 | Potency, µM (top dose mostly 32.9 µM), hits mostly activators | hit rate 0.19% among 330,000 | S. cerevisiae expressing SARS-CoV PLpro, growth rescue; calls by dose curve; further: nearly all actives have a fitted effect of over 55% in size
Sm TGR inh: qHTS Assay for the Inhibitors of Schistosoma Mansoni Peroxiredoxins; Schistosoma mansoni thioredoxin glutathione reductase (TGR), Q962Y6; purified TGR, DTNB reduction, TNB absorbance 405 nm; Potency, µM (titrated, usually from 114 µM), usual class: inhibitors; hit rate 3% among 360,000; further: nearly all actives have a fitted effect of over 60% in size
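TGR 20 nM + NADPH 100 uM (dispensed conc.), cpd preinc 15 min RT; start with NADPH (500 uM addition) then DTNB (15 mM addition). Kinetic TNB absorbance, 405 nm filter. Four-parameter Hill fit across titration.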
Pf growth 48h: Primary qHTS for delayed death inhibitors of the malarial parasite plastid, 48 hour incubation; hit rate 5.9% among 310,000; P. falciparum luciferase growth in erythrocytes, 48 h; AID 504832, 2011; Potency, µM (highest dose often 28.7 µM), actives largely listed as inhibitors
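In quantitative HTS format, infected erythrocytes bearing luciferase-reporter parasites were treated for a single generation at 37 C. Luminescence after adding detection reagent served as the growth measure.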
Pf growth 96h: Primary qHTS for delayed death inhibitors of the malarial parasite plastid, 96 hour incubation; hit rate 6.9% among 320,000; P. falciparum luciferase reporter growth, 96 h; Potency, µM (series often up to 28.7 µM), usual class: inhibitors; AID 504834, 2011
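Two-generation exposure (96 h) targets delayed-death phenotype. Reporter parasites carrying integrated firefly luciferase, in red cells at 2% hematocrit and 0.05% parasitemia final, kept at 37 C, 5% CO2; luminescence loss indicates inhibition.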
Hits are given with their value; - = inactive; ? = inconclusive; . = no result given; [ ] = another dose, or the depositor's remark. Unless noted, the call rests on the fitted dose curve; in most records, active means well fitted curve in the direction sought with a large enough effect; inconclusive means small, poorly fitted or top-dose-only effect, or another doubt; inactive means no such curve, though single readings can be large; an effect the other way counts as inactive or inconclusive.

SMILES | SARS PLP yeast | Sm TGR inh | Pf growth 48h | Pf growth 96h
Cc1c(C(=O)Cc2ccccc2)n(C)c2ccccc12 | - | - | - | -
COc1ccccc1N(Cc1ccccc1)S(=O)(=O)c1cccc(C(=O)Nc2cccc(C)n2)c1 | - | - | 9.3µM | ?
CCCCC(=O)N1CCN(c2nc(-c3ccc(F)cc3)cs2)CC1 | - | - | - | ?
COc1cccc(CN2CCN(C(c3ccccc3)c3ccccc3)CC2)c1O | - | - | ? | 0.415µM
COc1ccc(-c2cc3c(=O)n(CC(=O)NCCCN4CCC(N5CCCCC5)CC4)nc(C)n3n2)cc1 | - | - | ? | 8.28µM
O=C1C(Cl)=C(NCCCO)C(=O)c2ccccc21 | - | - | ? | .
CC[n+]1ccc(/C=C2\Sc3ccccc3N2CCCS(=O)(=O)[O-])c2ccccc21 | - | . | - | -
COC(=O)[C@@]1(Cc2ccc(OC)cc2)[C@H]2c3cc(C(=O)N4CCCC4)n(CCn4cc([N+](=O)[O-])nc4C)c3C[C@H]2CN1C(=O)c1ccccc1 | - | - | ? | 0.59µM
CCOc1ccc(OCC)c(NS(=O)(=O)c2cc(-c3onc(C)c3C)ccc2OC)c1 | . | - | . | .
COc1ccccc1Nc1nc(-c2ccccc2F)nc2ccccc12 | . | - | . | .
CC(=O)Nc1ccc(S(=O)(=O)Oc2cccc(N3C(=O)C4CC=CCC4C3=O)c2)cc1 (configuration not stated) | -[6.58 µM] | - | . | 2.33µM
O=C(COC(=O)C1CC(=O)N(Cc2ccco2)C1)c1ccc(OC(=O)c2ccccc2)cc1 (configuration not stated) | - | 25.1µM | - | ?
CCCCCCCCCCOC(=O)Cn1c(COc2ccccc2)[n+](C)c2ccccc21 | - | - | ? | ?
CCO[C@@H]1OC(C(=O)N2CCN(Cc3ccccc3)CC2)=C[C@H](c2cn(C(C)=O)c3ccccc23)[C@H]1CCCO | - | ? | 8.3µM | 8.3µM
COc1cccc(-c2nn3c(=O)cc(CN4CCN(S(=O)(=O)c5ccc(C)cc5)CC4)nc3s2)c1 | . | - | . | .
CCCNC(=O)c1c(N)n(-c2cc(OC)cc(OC)c2)c2nc3ccccc3nc12 | - | - | ? | 10µM
O=C(c1ccc2c(c1)OCO2)N(CC1CCCO1)C1(C(=O)NC2CCCC2)CCCCC1 (configuration not stated) | - | - | 12µM | ?
O=C(CCN1C(=O)c2ccc(Br)cc2C1=O)NC1CCCCC1 | - | - | - | ?
COc1ccc(N(C(=O)c2snc(C(N)=O)c2N)C(C(=O)NCC2CCCO2)c2ccc(C)o2)cc1OC (configuration not stated) | - | - | 8.28µM | -
CC(C)NCC(O)c1ccc2ccccc2c1 (configuration not stated) | . | - | 1.5µM | 4.7µM
COC(=O)c1ccc(C(=O)OC)c(NC(=O)c2c(-c3ccccc3)c(-c3ccccc3)nn(C)c2=O)c1 | . | - | . | .
CC[C@@H](CCC=C(C)C)C(=O)N(Cc1ccccc1)c1ccccc1 | - | ? | 8.28µM | ?
Oc1ccc(C23CC4CC(CC(C4)C2)C3)cc1O | - | 1.78µM | 5.22µM | 7.38µM
CCn1ccc2c(OCC(=O)Nc3ccc(C(C)=O)cc3)cccc2c1=O | . | - | . | .
Cc1ccc(CNC(C)c2ccccc2)s1 (configuration not stated) | . | - | . | .
SMILES | SARS PLP yeast | Sm TGR inh | Pf growth 48h | Pf growth 96h
COc1ccccc1N(CC(=O)Nc1cc(C)on1)S(=O)(=O)c1cccc(C(F)(F)F)c1 | - | - | 13.1µM | ?
O=C(NNC(=O)C12CC3CC(CC(C3)C1)C2)c1csc(N2CCOCC2)n1 | - | - | ? | 13.1µM
CCCCc1nn2c(=O)cc(COC(=O)c3ccccc3NC(=O)C3CCCCC3)nc2s1 | . | - | . | .
COc1ccc(C2C=C(c3ccccc3)Nc3ncnn32)cc1 (configuration not stated) | - | 31.6µM | ? | -
CCOc1cc(NC(=S)Nc2ccccc2)c(OCC)cc1NC(=O)c1ccc(OC)cc1 | - | - | 12µM | ?
CCCCC(=O)Nc1nc(C)c(-c2csc(Nc3cc(OC)ccc3OC)n2)s1 | - | - | 1µM | ?
COc1ccc(NC(=O)CSc2nnc(NC(=O)Nc3ccccc3)s2)c(OC)c1 | . | - | . | .
Cc1cnc(NC(=O)C2CCC(C(C)(C)C)CC2)s1 (configuration not stated) | - | - | - | ?
CCN(CC)CCCNC(=O)c1[nH]c2ccccc2c1Sc1ccc(Cl)cc1 | - | 5µM | 13µM | 13µM
Cc1ccc(NC(=O)C2CC(=O)N(CCc3ccccc3)C2)cc1Cl (configuration not stated) | - | - | ? | -
Cc1cccc(N2CCN(C(=O)Cn3cccc3)CC2)c1C | - | 50µM | . | 4.1µM
C=CCN(Cc1nc(-c2ccccc2)no1)C(=O)c1ccc2c(c1)OCO2 | - | - | - | -
COc1ccc(CNC(=O)Cn2nc(C(F)(F)F)c(Br)c2C)cc1 | - | - | - | -
O=C(NCCc1ccccc1)c1c[nH]c2c(F)cccc2c1=O | - | - | - | -
COc1ccc(-c2nnc(SCC(=O)Nc3ccc(C)c(Cl)c3)nc2-c2ccc(OC)c(OC)c2)cc1OC | . | - | . | .
CC1CCCCC1NC(=O)c1ccc(CNc2c(N3CCCC3)c(=O)c2=O)cc1 (configuration not stated) | - | - | - | 8.28µM
CCC(=O)N1CCc2cc(Br)cc(S(=O)(=O)CC(=O)OC)c21 | - | - | ? | 15µM
COc1cccc(-c2cc(C(=O)Nc3ccncc3)c3ccccc3n2)c1 | - | - | 0.738µM | ?
Cc1ccc(Cl)cc1NC(=O)Cn1c(=O)n(C(C)C)c(=O)c2oc3ccccc3c21 | . | - | . | .
CCCSc1sc(C(=O)OC)c(-c2cccs2)c1C#N | - | - | 10µM | 10µM
Cc1cc2c(=O)n(C)c(SCC(=O)Nc3ccccc3C)nc2s1 | - | - | ? | 9.3µM
CCOC(=O)c1c(-c2ccccc2)n(C)c2ccc(O)cc12 | - | - | . | ?
CCN(C(=O)CN1C(=O)NC2(CCc3ccccc32)C1=O)C1CCCCC1 (configuration not stated) | - | - | - | -
COc1cccc(NC(=O)CN(C)C(=O)C(CCSC)NC(=O)c2ccco2)c1 (configuration not stated) | - | - | - | -
CN(Cc1ccccn1)C(=O)C1CCC(=O)N(Cc2cccc(C(F)(F)F)c2)C1 (configuration not stated) | - | - | - | ?
SMILES | SARS PLP yeast | Sm TGR inh | Pf growth 48h | Pf growth 96h
COc1ccc2cc(S(=O)(=O)N3CCN(C)CC3)ccc2c1 | - | - | ? | ?
COc1ccccc1C(=O)ON=C1c2ccccc2-c2ccccc21 | - | - | - | 1.7µM
CCOCCn1ccc2c(OCC(=O)Nc3cccc(F)c3)cccc2c1=O | . | - | . | .
Cc1ccc(C)c(SCC(=O)Nc2cc(S(=O)(=O)N3CCOCC3)ccc2C)c1 | - | ? | ? | ?
C[C@@H](NC(=O)c1nc[nH]c1C(=O)N[C@@H](Cc1ccccc1)C(=O)OC(C)(C)C)c1ccccc1 | - | - | ? | ?
O=C(c1ccc(S(=O)(=O)NCc2ccco2)cc1)N1CCCC1 | - | - | - | -
Clc1cccc(CNc2nnnn2-c2ccccc2)c1 | - | - | ? | 15µM
Cc1ccc(C)c(S(=O)(=O)N2CCN(CC(=O)NC(C)c3ccccc3)CC2)c1 (configuration not stated) | - | - | ? | -
COc1ccc(OC)c(N(C(=O)c2snc(C(N)=O)c2N)C(C(=O)NCC2CCCO2)c2ccc3ncccc3c2)c1 (configuration not stated) | - | - | ? | -
Cc1cc(/C=C2\SC(=O)NC2=O)c(C)n1-c1ccc(N2CCOCC2)cc1 | - | - | 10µM | ?
N=c1c(C(=O)NCCN2CCOCC2)cc2c(=O)n3ccccc3nc2n1CCc1ccccc1 | - | - | 3.3µM | 3.3µM
CN1C(=O)Cc2cc(S(=O)(=O)CCC(=O)N3CCN(c4cccc(Cl)c4)CC3)ccc21 | . | - | . | .
